Measured values taken from PubChem BioAssay.
Values joined by “and” are separate entries in the source; they are usually repeats but may differ in a detail not shown here. Identical values can stand only once. A number with no mark means an inactive call. Active and inactive are the calls of the source. No rule for the calls is given here.

What was measured:
[1] = tested on: Aerobactin synthetase IucA (Klebsiella pneumoniae hvKP1); assay: IucA enzyme inhibition, primary screen, biochemical, Spectrum library (AID 1346200); settings: malachite green pyrophosphate, A620, at 8 µM, hits give low values;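 also: 100% = wells without compound and 0% = wells lacking enzyme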
[2] = tested on: Aerobactin synthetase IucA (Klebsiella pneumoniae, hypervirulent); assay: biochemical IucA inhibition screen of LOPAC library by absorbance (AID 1346212); settings: IucA enzyme assay, absorbance (OD) readout; hits give low values; concentration not given here;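 also: 100% = no compound wells and 0% = no enzyme wells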

Structure (SMILES)	activity remaining [1]	remaining activity [2]
Nc1ccc(S(=O)(=O)Nc2ccnn2-c2ccccc2)cc1	117%	99.3%
CCCCOc1cc(CC2CNC(=O)N2)ccc1OC (stereo not given)	115%	110%
CC[N+](CC)(CC)CCOc1cccc(OCC[N+](CC)(CC)CC)c1OCC[N+](CC)(CC)CC	96.2%	111%
Cc1cc(N)c2ccccc2[n+]1CCCCCCCCCC[n+]1c(C)cc(N)c2ccccc21	82.6%	105%
Cc1cc(C(C)(C)C)c(O)c(C)c1CC1=NCCN1	114%	117%
O=C(O)C1=CCCNC1	98.7%	96.8%
O=[N+]([O-])c1cccc2cn[nH]c12	102%	114%
O=c1n(CCCN2CCN(c3cccc(Cl)c3)CC2)nc2ccccn12	112%	118%
Cc1cc(C(C)(C)C)cc(C)c1CC1=NCCN1	126%	115%
COC(=O)C1=C(C)NC(C)=C(C(=O)OC)C1c1ccccc1[N+](=O)[O-]	100%	115%
CNCCC(Oc1ccc(C(F)(F)F)cc1)c1ccccc1 (stereo not given)	96.1%	96.6%
NCCCS(=O)(=O)O	104%	111%
CCCCNc1cc(C(=O)O)cc(S(N)(=O)=O)c1Oc1ccccc1	115%	109%
CC(C(=O)O)c1cccc(C(=O)c2ccccc2)c1 (stereo not given)	106%	120%
O=c1c(-c2ccc(O)cc2)coc2cc(O)cc(O)c12	109%	121%
c1ccc2c(CC3=NCCN3)cccc2c1	106%	115%
O=c1ccc2ccc(O)c(O)c2o1	103%	116%
NCCCCN	91.8%	94.5%
Cn1c(=O)c2[nH]cnc2n(C)c1=O	120%	111% and 102%
O=C1NC(=O)C(c2ccccc2)(c2ccccc2)N1	122%	124% and 101%
CC(C)Cn1c(=O)n(C)c(=O)c2[nH]cnc21	108% and 118%	108%
NS(=O)(=O)c1cc2c(cc1Cl)NC=NS2(=O)=O	113%	123%
NNCCc1ccccc1	112%	93.4%
Nc1c2c(nc3ccccc13)CCCC2O (stereo not given)	105%	101%

Structure (SMILES)	activity remaining [1]	remaining activity [2]
Clc1ccccc1C(c1ccccc1)(c1ccccc1)n1ccnc1	113%	117%
CCN(CC)CCNC(=O)c1cc(S(C)(=O)=O)ccc1OC	120%	104%
CN(C)CCC(c1ccccc1)c1ccccn1 (stereo not given)	109%	89.8%
CC(C)NNC(=O)c1ccncc1	93.2%	128%
Nc1ncnc2c1ncn2[C@@H]1O[C@H](CO)[C@@H](O)[C@H]1O	113%	110%
N=C(N)SCCN	98.6%	109%
Cc1nnc(SCC2=C(C(=O)O)N3C(=O)[C@@H](NC(=O)Cn4cnnn4)[C@H]3SC2)s1	101%	119%
Cc1scc2c1N(C(=O)CN1CCN(C)CC1)c1ccccc1NC2=O	117%	105%
Cc1ccccc1N1C(=O)c2cc(S(N)(=O)=O)c(Cl)cc2NC1C (stereo not given)	95.7%	122% and 125%
C[N+](C)(C)CCOC(N)=O	93.2%	119%
CC(C)(C(=O)O)c1ccc(C(O)CCCN2CCC(C(O)(c3ccccc3)c3ccccc3)CC2)cc1 (stereo not given)	113%	107%
Clc1ccc2c(c1)C(N1CCNCC1)=Nc1ccccc1O2	109%	126%
Cc1ccc(C(=O)Nc2ccc(S(=O)(=O)O)c3cc(S(=O)(=O)O)cc(S(=O)(=O)O)c23)cc1NC(=O)c1cccc(NC(=O)Nc2cccc(C(=O)Nc3cc(C(=O)Nc4ccc(S(=O)(=O)O)c5cc(S(=O)(=O)O)cc(S(=O)(=O)O)c45)ccc3C)c2)c1	69% (active)	34.4% (active)
Cn1cnc([N+](=O)[O-])c1Sc1ncnc2nc[nH]c12	113%	121%
CSc1ccc2c(c1)C(N1CCN(C)CC1)Cc1ccccc1S2 (stereo not given)	103%	114%
NC(=O)c1cccc(N)c1	121%	113%
CC1(C)NC(=O)N(c2ccc([N+](=O)[O-])c(C(F)(F)F)c2)C1=O	124%	98.2%
CCN(CC)CCCC(C)Nc1c2ccc(Cl)cc2nc2ccc(OC)cc12 (stereo not given)	93.4%	115%
O=C(CCCN1CC=C(n2c(=O)[nH]c3ccccc32)CC1)c1ccc(F)cc1	111%	98.7%
CN(C)CCOC(c1ccccc1)c1ccccc1	105%	100%
Cn1c(=O)c2[nH]c(C3CCCC3)nc2n(C)c1=O	97.7%	70.6%
O=C1CC2(CCCC2)CC(=O)N1CCCCN1CCN(c2ncccn2)CC1	118%	111%
CN(C)c1ccc(O)c2c1C[C@H]1C[C@H]3[C@H](N(C)C)C(=O)C(C(N)=O)=C(O)[C@@]3(O)C(=O)C1=C2O	105%	110%
O=NN(CCCl)C(=O)NCCCl	123%	115%

Structure (SMILES)	activity remaining [1]	remaining activity [2]
COCCOC(=O)C1=C(C)NC(C)=C(C(=O)OC(C)C)C1c1cccc([N+](=O)[O-])c1 (stereo not given)	118%	111%
NCCc1ccc(O)c(O)c1	103% and 107%	104%
CC(C)[N+](C)(CCOC(=O)C1c2ccccc2Oc2ccccc21)C(C)C	105%	92.2%
N[C@@H]1CONC1=O	102%	112%
O=C(O)CCc1nc(-c2ccccc2)c(-c2ccccc2)o1	111%	116%
CC1COc2c(N3CCN(C)CC3)c(F)cc3c(=O)c(C(=O)O)cn1c23 (stereo not given)	92.3%	118%
CN(C)CCCN1c2ccccc2Sc2ccc(Cl)cc21	115%	110%
CCCC(CCC)C(=O)O	108%	110%
CN1CCC(=C2c3ccccc3CC(=O)c3sccc32)CC1	100%	112%
CC(C)(Oc1ccc(C2CC2(Cl)Cl)cc1)C(=O)O (stereo not given)	116%	114%
O=C1CCc2cc(OCCCCc3nnnn3C3CCCCC3)ccc2N1	117%	113%
NC(CO)C(=O)NNCc1ccc(O)c(O)c1O (stereo not given)	109%	111%
C=Cc1c(C)c2cc3[nH]c(cc4nc(cc5nc(cc1[nH]2)C(C)=C5CCC(=O)O)C(CCC(=O)O)=C4C)c(C)c3C=C	97.5%	107%
Fc1ccc(C(c2ccc(F)cc2)N2CCN(C/C=C/c3ccccc3)CC2)cc1	117%	103%
CCOC(=O)C(C)(C)Oc1ccc(Cl)cc1	110%	122%
CCCNC(C)C(=O)Nc1ccccc1C (stereo not given)	82%	96.4%
COc1ccccc1OCC(O)CN1CCN(CC(=O)Nc2c(C)cccc2C)CC1 (stereo not given)	122%	97.8%
O=C1OC(=O)C2C3CCC(O3)C12 (stereo not given)	117%	106%
CCCN1C[C@H](CSC)C[C@@H]2c3cccc4[nH]cc(c34)C[C@H]21	120%	95.5%
Cc1cn[nH]c1	102%	121%
COC(=O)[C@H]1[C@H]2C[C@@H]3c4[nH]c5cc(OC)ccc5c4CCN3C[C@H]2C[C@@H](OC(=O)c2cc(OC)c(OC)c(OC)c2)[C@@H]1OC	109%	102%
O=C(c1ccc(F)cc1)C1CCN(CCn2c(=O)[nH]c3ccccc3c2=O)CC1	120%	73.1%
CCN(CC)CCOC(=O)C1(C2CCCCC2)CCCCC1	125%	92.7%
NC(=O)CC[C@H](N)C(=O)O	109%	110%

Structure (SMILES)	activity remaining [1]	remaining activity [2]
O=c1c(-c2ccc(O)cc2)coc2cc(O)ccc12	118%	99.6%
CC(C)COCC(CN(Cc1ccccc1)c1ccccc1)N1CCCC1 (stereo not given)	126%	91.4%
NCCCC(=O)O	119%	123%
CCSC(=N)N	103%	93.6%
c1ccc2c(c1)CCCC2C1=NCCN1 (stereo not given)	110%	102%
CCn1nc(C(=O)O)c(=O)c2cc3c(cc21)OCO3	112%	111%
CCOC(=O)C1=C[C@]2(CC)CCCN3CCc4c(n1c1ccccc41)[C@@H]32	108%	100%
CC(=O)OCC1=C(C(=O)O)N2C(=O)[C@@H](NC(=O)CSc3ccncc3)[C@H]2SC1	109%	113%
CN1CCC[C@@H]1CCO[C@](C)(c1ccccc1)c1ccc(Cl)cc1	99.3%	109%
CN1CCN(C2=Nc3cc(Cl)ccc3Nc3ccccc32)CC1	120%	127%
CCn1cc(C(=O)O)c(=O)c2cc(F)c(N3CCNC(C)C3)c(F)c21 (stereo not given)	104%	118%
CC/C(=C(\c1ccccc1)c1ccc(OCCN(C)C)cc1)c1ccccc1	118%	107%
CN(C)CCOC(C)(c1ccccc1)c1ccccn1 (stereo not given)	104%	101%
O=C(O)CCCCCCCC(=O)O	120%	93.4%
NCCS	117%	110%
CCN(CC)CCNC(=O)c1ccc(N)cc1	95.4%	96.2%
Oc1ccc(/C=C/c2cc(O)cc(O)c2)cc1	110%	75.6%
CN(C)CCN(Cc1cccs1)c1ccccn1	120%	93%
CC(=O)NCCc1c[nH]c2ccc(O)cc12	113%	106%
CNCCCC12CCC(c3ccccc31)c1ccccc12	105%	109%
Cc1ccc(N(CC2=NCCN2)c2cccc(O)c2)cc1	117%	92.9%
CC(CN1c2ccccc2Sc2ccccc21)N(C)C (stereo not given)	78.1%	109%
C1CCc2nnnn2CC1	112%	107%
NC(=O)N1c2ccccc2C=Cc2ccccc21	114%	102%

Structure (SMILES)	activity remaining [1]	remaining activity [2]
OC(CCN1CCCCC1)(c1ccccc1)C1CC2C=CC1C2 (stereo not given)	87.7%	116%
Cn1cnc2c1c(=O)[nH]c(=O)n2C	126%	97.1%
COc1ccc2c(c1)c(CC(=O)O)c(C)n2C(=O)c1ccc(Cl)cc1	103%	92%
CC1=NS(=O)(=O)c2cc(Cl)ccc2N1	107%	105%
COc1cc(Cc2cnc(N)nc2N)cc(OC)c1OC	93.2%	76.5%
CC(CN(C)C)CN1c2ccccc2CCc2ccccc21 (stereo not given)	105%	106%
COc1ccc(Cl)cc1C(=O)NCCc1ccc(S(=O)(=O)NC(=O)NC2CCCCC2)cc1	91.3%	120%
CC(C)(C)NCC(O)c1cc(O)cc(O)c1 (stereo not given)	109%	109%
CCN(CC)CCOCCOC(=O)C1(c2ccccc2)CCCC1	93.9%	113%
CC(C)OC(=O)C(C)(C)Oc1ccc(C(=O)c2ccc(Cl)cc2)cc1	94.1%	108%
CC1=C(CC(=O)O)c2cc(F)ccc2/C1=C\c1ccc(S(C)=O)cc1 (stereo not given)	90%	119%
NCCCCCC(=O)O	113%	113%
CCCOc1ccccc1-c1nc2n[nH]nc2c(=O)[nH]1	97.7%	125%
CS(=O)(=O)Nc1ccc([N+](=O)[O-])cc1Oc1ccccc1	113%	117%
CN[C@H](CC(=O)O)C(=O)O	118%	118%
Nc1c2c(nc3ccccc13)CCCC2	118%	119%
CCc1cccc2c3c([nH]c12)C(CC)(CC(=O)O)OCC3 (stereo not given)	116%	116%
N=c1nc(N2CCCCC2)cc(N)n1O	110%	118%
O=c1[nH]cnc2[nH]ncc12	99.3%	110%
O=c1[nH]cc(F)c(=O)[nH]1	96.1%	98.4%
CC1=C(/C=C/C(C)=C/C=C/C(C)=C/C(=O)O)C(C)(C)CCC1	109%	92%
Cc1ccc(Cl)c(Nc2ccccc2C(=O)O)c1Cl	93.4%	128%
O=C(c1ccc(OCCN2CCCCC2)cc1)c1c(-c2ccc(O)cc2)sc2cc(O)ccc12	105%	92%
NS(=O)(=O)c1cc2c(cc1Cl)NC(C1CC3C=CC1C3)NS2(=O)=O (stereo not given)	122%	95.7%
